Conditions in all cases: mRNA level, 48 h; actives raise or lower the signal
Read-out in assay [1]: JUN Transcription Factor, JUN (gene 3725)
As to the kind of experiment: LTEA_HepaRG_JUN: Life Technologies and Expression Analysis (LTEA) Assay for JUN Transcription Factor using HepaRG (AID 2283513). The procedure, abridged: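 HepaRG cells, 48 h post-plating, exposed 48 h in serum-free induction medium to 8-point half-log series (top 100 uM, 0.5% DMSO), duplicate; mRNA by qRT-PCR (TaqMan, Fluidigm), normalized to ACTB/GAPDH/POLR2A; bidirectional fit vs DMSO.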

Read-out in assay [2]: Lipase C (LIPC), LIPC (gene 3990)
As to the kind of experiment: LTEA_HepaRG_LIPC: Life Technologies and Expression Analysis (LTEA) Assay for Lipase C (LIPC) using HepaRG (AID 2283514). The method in brief:
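HepaRG cells, 48 h after plating, treated in duplicate for 48 h in serum-free induction medium over 8 half-log concentrations from 100 uM, 0.5% DMSO. LIPC mRNA by TaqMan qRT-PCR normalized to ACTB/GAPDH/POLR2A; bidirectional fit versus DMSO.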

Read-out in assay [3]: Lipoprotein lipase (LPL), LPL (gene 4023)
As to the kind of experiment: LTEA_HepaRG_LPL: Life Technologies and Expression Analysis (LTEA) Assay for Lipoprotein lipase (LPL) using HepaRG (AID 2283515). The method in brief: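 Differentiated HepaRG cells, plated 48 h, then exposed 48 h in serum-free induction medium to 8 concentrations (top 100 uM, half-log steps) in 0.5% DMSO, duplicate. LPL mRNA measured by qRT-PCR, normalized to ACTB, GAPDH and POLR2A.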

Read-out in assay [4]: MicroRNA 122 (MIR122), gene 406906
As to the kind of experiment: LTEA_HepaRG_MIR122: Life Technologies and Expression Analysis (LTEA) Assay for MicroRNA 122 (MIR122) using HepaRG (AID 2283516). Note: the transcript read is the microRNA miR-122. The method in brief:
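Differentiated human HepaRG cells in serum-free induction medium exposed 48 h to 8 half-log concentrations from 100 uM in 0.5% DMSO, duplicate. MIR122 quantified by Fluidigm TaqMan qRT-PCR, normalised to ACTB, GAPDH, POLR2A; fold change fitted bidirectionally versus DMSO.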

Read-out in assay [5]: matrix metalloproteinase-10 (MMP10), MMP10 (gene 4319)
As to the kind of experiment: LTEA_HepaRG_MMP10: Life Technologies and Expression Analysis (LTEA) Assay for matrix metalloproteinase-10 (MMP10) using HepaRG (AID 2283517). The procedure, abridged: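 Differentiated HepaRG cells in serum-free induction medium exposed 48 h in duplicate to 8-point half-log series up to 100 uM in 0.5% DMSO. mRNA quantified by qRT-PCR, normalised to ACTB, GAPDH, POLR2A; bidirectional fit versus DMSO.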

Read-out in assay [6]: MYC, MYC (gene 4609)
As to the kind of experiment: LTEA_HepaRG_MYC: Life Technologies and Expression Analysis (LTEA) Assay for MYC using HepaRG (AID 2283518). The procedure, abridged: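 MYC transcript changes, up or down relative to 0.5% DMSO, from TaqMan qRT-PCR normalized to three housekeeping genes. Human HepaRG cultures received chemicals for 48 h at eight half-log concentrations up to 100 uM, in duplicate.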

Read-out in assay [7]: matrix metalloproteinase-3 (MMP3), MMP3 (gene 4314)
As to the kind of experiment: LTEA_HepaRG_MMP3: Life Technologies and Expression Analysis (LTEA) Assay for matrix metalloproteinase-3 (MMP3) using HepaRG (AID 2283519). The method in brief:
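HepaRG cells (~100,000/well) in serum-free induction medium were dosed in duplicate for 48 h with an 8-point half-log series from 100 uM, 0.5% DMSO. MMP3 mRNA was quantified by Fluidigm TaqMan qRT-PCR, normalized to three housekeeping genes.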

Read-out in assay [8]: Paternally Expressed 10 (PEG10), PEG10 (gene 23089)
As to the kind of experiment: LTEA_HepaRG_PEG10: Life Technologies and Expression Analysis (LTEA) Assay for Paternally Expressed 10 (PEG10) using HepaRG (AID 2283520). The procedure, abridged:
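Differentiated HepaRG cells exposed 48 h in serum-free induction medium to eight half-log concentrations topping at 100 uM, 0.5% DMSO, in duplicate. PEG10 mRNA quantified by TaqMan qRT-PCR, normalized to ACTB, GAPDH and POLR2A; bidirectional fit versus DMSO.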

Read-out in assay [9]: Nuclear factor NF-kappa-B p105 subunit (Homo sapiens) (UniProt P19838)
As to the kind of experiment: LTEA_HepaRG_NFKB1: Life Technologies and Expression Analysis (LTEA) Assay for Nuclear Factor Kappa B Subunit 1 (NFKB1) using HepaRG (AID 2283521).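 Note: TaqMan qRT-PCR transcript normalised to ACTB GAPDH and POLR2A housekeeping genes.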 The method in brief:
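Human HepaRG cells receive eight half-log concentrations, highest 100 uM, for 48 h. NFKB1 expression is then quantified by qRT-PCR and analysed for up- or down-regulation relative to 0.5% DMSO vehicle.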

Read-out in assay [10]: Protein phosphatase 2A (PPP2R4), PTPA (gene 5524)
As to the kind of experiment: LTEA_HepaRG_PPP2R4: Life Technologies and Expression Analysis (LTEA) Assay for Protein phosphatase 2A (PPP2R4) using HepaRG (AID 2283522). The method in brief: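 Differentiated human HepaRG cells in serum-free induction medium were exposed 48 h to 8 concentrations (top 100 µM, half-log steps, duplicate) in 0.5% DMSO. PPP2R4 mRNA was measured by TaqMan qRT-PCR, normalised to ACTB, GAPDH and POLR2A, and fitted bidirectionally versus DMSO.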

Read-out in assay [11]: Phosphatase and tensin (PTEN), PTEN (gene 5728)
As to the kind of experiment: LTEA_HepaRG_PTEN: Life Technologies and Expression Analysis (LTEA) Assay for Phosphatase and tensin (PTEN) using HepaRG (AID 2283523). The method in brief: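 HepaRG cells, 48 h after plating, exposed in duplicate for 48 h in serum-free induction medium to 8 half-log concentrations up to 100 uM (0.5% DMSO). PTEN mRNA by qRT-PCR, normalized to ACTB, GAPDH, POLR2A; bidirectional fit versus DMSO.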

Read-out in assay [12]: solute carrier (SLC22A1), SLC22A1 (gene 6580)
As to the kind of experiment: LTEA_HepaRG_SLC22A1: Life Technologies and Expression Analysis (LTEA) Assay for solute carrier (SLC22A1) using HepaRG (AID 2283524). The method in brief:
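Differentiated human HepaRG cells in serum-free induction medium, exposed 48 h in duplicate to 8-point half-log series from 100 µM top in 0.5% DMSO. SLC22A1 mRNA by TaqMan qRT-PCR normalized to ACTB, GAPDH, POLR2A; bidirectional fit versus DMSO.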

Read-out in assay [13]: Pyruvate Dehydrogenase Kinase 4 (PDK4), PDK4 (gene 5166)
As to the kind of experiment: LTEA_HepaRG_PDK4: Life Technologies and Expression Analysis (LTEA) Assay for Pyruvate Dehydrogenase Kinase 4 (PDK4) using HepaRG (AID 2283525). The procedure, abridged:
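HepaRG cells plated 48 h, then switched to serum-free induction medium and exposed in duplicate for 48 h to 8 half-log concentrations from 100 uM in 0.5% DMSO. PDK4 mRNA measured by qRT-PCR, normalized to ACTB, GAPDH and POLR2A; bidirectional fit versus DMSO.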

Read-out in assay [14]: NAD(P)H dehydrogenase [quinone] 1 (NQO1), NQO1 (gene 1728)
As to the kind of experiment: LTEA_HepaRG_NQO1: Life Technologies and Expression Analysis (LTEA) Assay for NAD(P)H dehydrogenase [quinone] 1 (NQO1) using HepaRG (AID 2283526). The procedure, abridged: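 Differentiated human HepaRG cells in serum-free induction medium, dosed in duplicate for 48 h at 8 half-log concentrations up to 100 uM in 0.5% DMSO. NQO1 mRNA by qRT-PCR normalized to ACTB, GAPDH, POLR2A; bidirectional fit versus DMSO baseline.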

Read-out in assay [15]: Nuclear factor erythroid 2-related factor 2 (Homo sapiens) (UniProt Q16236)
As to the kind of experiment: LTEA_HepaRG_NFE2L2: Life Technologies and Expression Analysis (LTEA) Assay for Nuclear factor erythroid 2-related factor 2 (NFE2L2) Transcription Factor using HepaRG (AID 2283527).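 For outcome: TaqMan qRT-PCR transcript level normalised to ACTB GAPDH and POLR2A housekeeping genes.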 The method in brief: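 Differentiated human HepaRG cells, serum-free induction medium, exposed 48 h in duplicate to eight half-log concentrations up to 100 uM in 0.5% DMSO. NFE2L2 mRNA by Fluidigm TaqMan qRT-PCR, normalised to ACTB, GAPDH, POLR2A; bidirectional change versus DMSO.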

Read-out in assay [16]: succinate dehydrogenase complex iron sulfur subunit B (SDHB), SDHB (gene 6390)
As to the kind of experiment: LTEA_HepaRG_SDHB: Life Technologies and Expression Analysis (LTEA) Assay for succinate dehydrogenase complex iron sulfur subunit B (SDHB) using HepaRG (AID 2283528). The procedure, abridged: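 A human HepaRG culture in serum-free induction medium received test chemicals for 48 h over an eight-point range capped at 100 uM. SDHB expression change was quantified by qRT-PCR.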

Read-out in assay [17]: Signal transducer and activator of transcription 3 (Homo sapiens) (UniProt P40763)
As to the kind of experiment: LTEA_HepaRG_STAT3: Life Technologies and Expression Analysis (LTEA) Assay for Signal transducer and activator of transcription (STAT3) using HepaRG (AID 2283529). The procedure, abridged:
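Differentiated HepaRG cells, serum-free induction medium, dosed 48 h in duplicate, 8 half-log concentrations from 100 uM in 0.5% DMSO. STAT3 mRNA by qRT-PCR, normalised to ACTB, GAPDH, POLR2A; bidirectional fit versus DMSO.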

Read-out in assay [18]: solute carrier (SLCO1B1), SLCO1B1 (gene 10599)
As to the kind of experiment: LTEA_HepaRG_SLCO1B1: Life Technologies and Expression Analysis (LTEA) Assay for solute carrier (SLCO1B1) using HepaRG (AID 2283530). The method in brief:
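SLCO1B1 transcript levels were quantified by TaqMan qRT-PCR using three housekeeping genes for normalization. This followed 48 h chemical exposure (100 uM top, half-log, 8 points, 0.5% DMSO) of HepaRG liver cells, with gain or loss fitted relative to DMSO.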

Read-out in assay [19]: Transforming Growth Factor (TGFA), TGFA (gene 7039)
As to the kind of experiment: LTEA_HepaRG_TGFA: Life Technologies and Expression Analysis (LTEA) Assay for Transforming Growth Factor (TGFA) using HepaRG (AID 2283532). The procedure, abridged:
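Differentiated HepaRG cells exposed 48 hours in serum-free induction medium, 0.5% DMSO vehicle, 8-point half-log series from 100 uM, in duplicate. TGFA mRNA by TaqMan qRT-PCR, normalised to ACTB, GAPDH, POLR2A; bidirectional fit versus DMSO.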

Read-out in assay [20]: sulfotransferase 2A1 (SULT2A1), SULT2A1 (gene 6822)
As to the kind of experiment: LTEA_HepaRG_SULT2A1: Life Technologies and Expression Analysis (LTEA) Assay for sulfotransferase 2A1 (SULT2A1) using HepaRG (AID 2283531). The method in brief: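 Expression change of SULT2A1, by qRT-PCR with three housekeeping-gene normalization, was scored bidirectionally versus DMSO. Cells: differentiated HepaRG, dosed in duplicate for 48 h across 8 points, highest 100 µM, half-log dilution, 0.5% DMSO.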

The text below walks through data of PubChem BioAssay (EPA / NIEHS).

Structures are written as SMILES. The source made the active and inactive calls. Rule for the calls: active = hit-call score of the fitted dose curve at least 0.9, where 1 is the maximum; inactive = score below 0.9.

Signal transducer and activator of transcription 3 (Homo sapiens), sequence (P40763 whole entry, looked up): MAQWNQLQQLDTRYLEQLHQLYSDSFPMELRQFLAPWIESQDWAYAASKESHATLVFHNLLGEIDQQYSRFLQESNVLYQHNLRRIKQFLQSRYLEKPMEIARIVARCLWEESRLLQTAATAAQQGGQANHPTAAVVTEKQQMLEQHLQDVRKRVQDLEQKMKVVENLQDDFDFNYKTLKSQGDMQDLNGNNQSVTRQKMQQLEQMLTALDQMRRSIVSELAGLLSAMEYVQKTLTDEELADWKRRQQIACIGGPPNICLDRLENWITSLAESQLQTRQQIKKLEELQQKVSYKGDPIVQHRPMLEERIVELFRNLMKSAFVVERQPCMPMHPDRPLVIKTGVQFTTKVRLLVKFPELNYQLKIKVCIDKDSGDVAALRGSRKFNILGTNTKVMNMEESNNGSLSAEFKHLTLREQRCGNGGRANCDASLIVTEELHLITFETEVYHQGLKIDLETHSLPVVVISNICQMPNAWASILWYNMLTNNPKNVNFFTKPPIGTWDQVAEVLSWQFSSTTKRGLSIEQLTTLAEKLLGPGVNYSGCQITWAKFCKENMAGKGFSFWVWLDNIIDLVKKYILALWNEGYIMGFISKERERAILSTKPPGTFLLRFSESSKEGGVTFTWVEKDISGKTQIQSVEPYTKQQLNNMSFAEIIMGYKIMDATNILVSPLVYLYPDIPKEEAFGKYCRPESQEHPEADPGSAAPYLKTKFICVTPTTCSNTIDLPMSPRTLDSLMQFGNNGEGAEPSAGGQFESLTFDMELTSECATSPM
Nuclear factor erythroid 2-related factor 2 (Homo sapiens), sequence (Q16236 whole entry, looked up): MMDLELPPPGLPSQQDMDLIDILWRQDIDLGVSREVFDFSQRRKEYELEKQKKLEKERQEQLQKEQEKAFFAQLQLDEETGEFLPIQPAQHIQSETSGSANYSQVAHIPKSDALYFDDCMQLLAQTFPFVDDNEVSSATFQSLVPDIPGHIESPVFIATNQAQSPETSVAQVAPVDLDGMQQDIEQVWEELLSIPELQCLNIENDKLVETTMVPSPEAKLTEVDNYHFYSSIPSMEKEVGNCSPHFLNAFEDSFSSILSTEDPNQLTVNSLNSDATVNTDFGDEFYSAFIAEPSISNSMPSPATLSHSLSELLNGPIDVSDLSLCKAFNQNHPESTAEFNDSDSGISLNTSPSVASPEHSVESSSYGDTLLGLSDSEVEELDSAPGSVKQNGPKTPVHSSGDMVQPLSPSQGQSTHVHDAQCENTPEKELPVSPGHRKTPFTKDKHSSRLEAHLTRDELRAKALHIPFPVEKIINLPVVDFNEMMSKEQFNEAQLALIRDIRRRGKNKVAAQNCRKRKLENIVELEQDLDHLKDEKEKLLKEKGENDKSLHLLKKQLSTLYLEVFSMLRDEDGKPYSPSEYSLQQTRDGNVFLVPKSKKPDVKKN
Nuclear factor NF-kappa-B p105 subunit (Homo sapiens), sequence (P19838 whole entry, looked up): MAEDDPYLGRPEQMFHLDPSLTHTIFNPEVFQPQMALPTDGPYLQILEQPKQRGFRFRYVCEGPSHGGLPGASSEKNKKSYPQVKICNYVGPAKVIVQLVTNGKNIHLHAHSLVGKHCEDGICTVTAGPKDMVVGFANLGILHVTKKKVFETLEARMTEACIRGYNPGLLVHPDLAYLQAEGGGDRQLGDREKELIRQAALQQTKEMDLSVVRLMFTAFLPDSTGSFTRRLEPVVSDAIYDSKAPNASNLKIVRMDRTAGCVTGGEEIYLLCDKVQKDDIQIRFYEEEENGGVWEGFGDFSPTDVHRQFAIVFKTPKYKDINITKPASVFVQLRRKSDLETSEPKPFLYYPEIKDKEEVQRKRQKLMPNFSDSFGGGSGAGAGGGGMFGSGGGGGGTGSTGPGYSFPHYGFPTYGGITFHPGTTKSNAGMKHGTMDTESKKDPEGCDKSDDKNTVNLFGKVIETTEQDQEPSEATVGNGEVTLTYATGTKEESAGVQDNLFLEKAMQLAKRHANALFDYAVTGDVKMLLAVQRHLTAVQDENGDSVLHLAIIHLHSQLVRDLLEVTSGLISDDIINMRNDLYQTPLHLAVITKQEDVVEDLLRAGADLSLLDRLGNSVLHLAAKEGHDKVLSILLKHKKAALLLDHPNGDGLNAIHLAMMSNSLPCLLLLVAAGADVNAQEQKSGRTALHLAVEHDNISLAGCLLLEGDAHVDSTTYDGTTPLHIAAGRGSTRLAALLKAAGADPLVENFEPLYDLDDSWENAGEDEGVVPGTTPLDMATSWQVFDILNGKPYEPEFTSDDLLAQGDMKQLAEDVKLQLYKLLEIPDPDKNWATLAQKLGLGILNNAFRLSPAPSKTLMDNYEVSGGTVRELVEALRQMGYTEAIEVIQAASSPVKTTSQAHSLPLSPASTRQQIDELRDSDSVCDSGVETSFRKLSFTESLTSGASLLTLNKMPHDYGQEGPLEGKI

Turning to `CC(C)=CCC/C(C)=C/CO`, the molecule was called inactive in [1], in assay [2], in assay [3], in assay [4], in [5] and in [6]. The molecule was classed as inactive in assay [7], in [8], in assay [9], in assay [10], in assay [11] and in assay [12]. For the same molecule, the molecule was classed as inactive in assay [13], in assay [14], in assay [15], in assay [16], in assay [17] and in assay [18]. In addition, in [19], the outcome was inactive.

Usually AC50 stands for the midpoint of the concentration-response curve, whichever way the signal moves. For the molecule `Fc1ccccc1[C@@H](F)COC1CCC(Nc2ncnc3[nH]ncc23)CC1` (some centres undefined), the outcome in [1], in [9], in assay [10], in assay [11] and in assay [16] was inactive. The AC50 in assay [2] is 50 µM (active); in assay [3], 28 µM (active); in assay [4], 56.5 µM (active); in assay [5] it was 64.7 µM (active); in assay [6], 34 µM (active); in assay [7] it was 50 µM (active). Moreover, the AC50 in assay [8] was 35.8 µM (active); in [12] it was 55.8 µM (active); in assay [13] it was 11.7 µM (active); in [14] it was 26.5 µM (active); in [15] it was 88.8 µM (active); in assay [17], 8.85 µM (active). Further, the half-maximal activity concentration (AC50) in assay [18] was 71.7 µM (active); in [20], 65.7 µM (active); in [19], 50 µM (active).

As to `CCn1nc(Cc2ccccc2)cc1C1CCN(C[C@H]2C[C@H](N(C)[C@@H](C(=O)O)C(C)C)C[C@@H]2c2cccc(F)c2)CC1`, the molecule was called inactive in assay [1], in assay [2], in assay [4], in [5], in [6] and in [7]. The molecule was classed as inactive in assay [8], in assay [9], in assay [10], in assay [11], in assay [13] and in assay [14]. Moreover, the molecule was classed as inactive in assay [15], in [16], in assay [17], in [18], in [20] and in assay [19]. In addition, the AC50 in assay [3] is 50 µM (active); in assay [12], 12.4 µM (active).
